Assay results: PubChem BioAssay AID1159580 (chemical genetic matrix, 2015)
Screen size: about 5,500 compounds; about 2,000 (36%) were called active. Roughly 18% stayed inconclusive and do not appear here. Cut-off read from the data, not from the text of the source: active = normalized growth mostly below about 0.91 (no sharp cut-off); inconclusive = no clear call, values can overlap the other calls; inactive = mostly above about 0.92. The list shows a part of the results.

Assay: chemical genetic growth profiling, strain panel (AID 1159580);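 note: tested at 20 µM; growth read once vehicle control cultures reached saturation at 30 °C; 1 = growth at the plate median or of vehicle wells; lower values mean less growth of the strain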
Conditions: S. cerevisiae deletion strains, growth OD
[1] = locus YAR019C, strain CDC15, stronger effect = lower value
[2] = locus YBL105C, strain PKC1, stronger effect = lower value
[3] = locus YBR135W, strain CKS1, stronger effect = lower value
[4] = locus YBR136W, strain MEC1, stronger effect = lower value
[5] = locus YBR160W, strain CDC28, stronger effect = lower value
[6] = locus YDL017W, strain CDC7, stronger effect = lower value
[7] = locus YDL028C, strain MPS1, stronger effect = lower value
[8] = locus YDL101C, strain DUN1, stronger effect = lower value
[9] = locus YDL108W, strain KIN28, stronger effect = lower value
[10] = locus YDL132W, strain cdc53, stronger effect = lower value
[11] = locus YDL214C, strain PRR2, stronger effect = lower value
[12] = locus YDR052C, strain DBF4, stronger effect = lower value
[13] = locus YDR054C, strain cdc34, stronger effect = lower value
[14] = locus YDR226W, strain ADK1, stronger effect = lower value
[15] = locus YDR477W, strain SNF1, stronger effect = lower value
[16] = locus YER123W, strain YCK3, stronger effect = lower value
[17] = locus YER133W, strain GLC7, stronger effect = lower value
[18] = locus YFL009W, strain cdc4, stronger effect = lower value
[19] = locus YFL029C, strain CAK1, stronger effect = lower value
[20] = locus YFR003C, strain YPI1, stronger effect = lower value
[21] = locus YFR019W, strain FAB1, stronger effect = lower value
[22] = locus YFR028C, strain CDC14, stronger effect = lower value
[23] = locus YGR040W, strain KSS1, stronger effect = lower value
[24] = locus YGR052W, strain FMP48, stronger effect = lower value
[25] = locus YGR092W, strain DBF2, stronger effect = lower value
[26] = locus YHR030C, strain SLT2, stronger effect = lower value
[27] = locus YHR079C, strain IRE1, stronger effect = lower value
[28] = locus YHR082C, strain KSP1, stronger effect = lower value
[29] = locus YHR205W, strain SCH9, stronger effect = lower value
[30] = locus YIL147C, strain SLN1, stronger effect = lower value
[31] = locus YJL095W, strain BCK1, stronger effect = lower value
[32] = locus YJL128C, strain PBS2, stronger effect = lower value
[33] = locus YJL157C, strain FAR1, stronger effect = lower value
[34] = locus YJR016C, strain ILV3, stronger effect = lower value
[35] = locus YJR066W, strain TOR1 (second series), stronger effect = lower value
[36] = locus YJR066W, strain TOR1, stronger effect = lower value
[37] = locus YKL048C, strain ELM1, stronger effect = lower value
[38] = locus YKL067W, strain YNK1, stronger effect = lower value
[39] = locus YKL101W, strain HSL1, stronger effect = lower value
[40] = locus YKL193C, strain SDS22, stronger effect = lower value
[41] = locus YKL203C, strain TOR2, stronger effect = lower value
[42] = locus YLR113W, strain HOG1, stronger effect = lower value
[43] = locus YLR133W, strain CKI1, stronger effect = lower value
[44] = locus YLR403W, strain SFP1, stronger effect = lower value
[45] = locus YML070W, strain DAK1, stronger effect = lower value
[46] = locus YMR001C, strain CDC5, stronger effect = lower value
[47] = locus YMR205C, strain PFK2 (second series), stronger effect = lower value
[48] = locus YMR277W, strain FCP1, stronger effect = lower value
[49] = locus YNL006W, strain LST8, stronger effect = lower value
[50] = locus YNL020C, strain ARK1, stronger effect = lower value
[51] = locus YNL161W, strain CBK1, stronger effect = lower value
[52] = locus YNL183C, strain NPR1, stronger effect = lower value
[53] = locus YNL207W, strain RIO2, stronger effect = lower value
[54] = locus YNL222W, strain SSU72, stronger effect = lower value
[55] = locus YNL307C, strain MCK1 (second series), stronger effect = lower value
[56] = locus YOL078W, strain AVO1, stronger effect = lower value
[57] = locus YOL136C, strain PFK27, stronger effect = lower value
[58] = locus YOR061W, strain CKA2, stronger effect = lower value
[59] = locus YOR119C, strain RIO1, stronger effect = lower value
[60] = locus YOR231W, strain MKK1, stronger effect = lower value
[61] = locus YOR329C, strain SCD5, stronger effect = lower value
[62] = locus YPL031C, strain PHO85, stronger effect = lower value
[63] = locus YPL153C, strain RAD53, stronger effect = lower value
[64] = locus YPL204W, strain HRR25, stronger effect = lower value
[65] = locus YPL209C, strain IPL1, stronger effect = lower value
[66] = locus YPL256C, strain CLN2, stronger effect = lower value
[67] = locus YPR025C, strain CCL1, stronger effect = lower value
[68] = locus YPR106W, strain ISR1, stronger effect = lower value
[69] = locus YPR111W, strain DBF20, stronger effect = lower value
[70] = strain NNK1, stronger effect = lower value
[71] = strain TSCII, stronger effect = lower value

Measured: normalized growth

Cc1cc(Br)c(O)c(/C=N\NC(=S)NC(C)(C)C)c1
inactive: [1] 0.98 | [2] 0.987 | [3] 0.971 | [4] 0.981 | [5] 0.978 | [6] 0.972 | [7] 0.972 | [8] 0.993 | [9] 0.969 | [10] 0.984 | [11] 0.922 | [12] 0.982 | [13] 0.98 | [14] 0.965 | [15] 0.91 | [16] 0.894 | [17] 0.879 | [18] 0.981 | [19] 0.973 | [20] 0.976 | [21] 0.959 | [22] 0.975 | [23] 0.893 | [24] 0.883 | [25] 0.823 | [27] 0.872 | [28] 0.97 | [29] 0.942 | [30] 0.981 | [31] 0.875 | [32] 0.952 | [33] 0.911 | [34] 0.99 | [35] 0.839 | [36] 0.899 | [37] 0.973 | [38] 0.934 | [39] 0.914 | [40] 0.98 | [41] 0.914 | [43] 0.917 | [44] 0.857 | [45] 0.917 | [46] 0.975 | [47] 0.944 | [48] 0.98 | [49] 0.98 | [50] 0.903 | [51] 0.975 | [52] 0.848 | [53] 0.976 | [54] 0.988 | [55] 0.893 | [56] 0.982 | [57] 0.947 | [58] 0.91 | [59] 0.967 | [60] 0.874 | [61] 0.988 | [62] 0.876 | [63] 0.906 | [64] 0.884 | [65] 0.981 | [67] 0.975 | [68] 0.987 | [69] 0.985 | [70] 0.982 | [71] 0.984
active: [26] 0.752 | [42] 0.782 | [66] 0.838

CNC(=S)N/N=C\c1cc(Br)cc(Br)c1O
inactive: [8] 0.912 | locus YHR087W, strain rtc3, stronger effect = lower value 0.944 | locus YLR058C, strain SHM2 (second series), stronger effect = lower value 1 | locus YMR219W, strain ESC1, stronger effect = lower value 0.956
active: locus YAL013W, strain DEP1, stronger effect = lower value 0.794 | locus YBR229C, strain ROT2, stronger effect = lower value 0.919 | locus YCL061C, strain MRC1, stronger effect = lower value 0.861 | locus YDL134C, strain PPH21, stronger effect = lower value 0.537 | locus YDR150W, strain NUM1, stronger effect = lower value 0.755 | locus YEL061C, strain CIN8, stronger effect = lower value 0.463 | locus YGR078C, strain PAC10, stronger effect = lower value 0.912 | locus YGR229C, strain SMI1, stronger effect = lower value 0.813 | [26] 0.237 | locus YJR043C, strain POL32, stronger effect = lower value 0.814 | locus YJR075W, strain HOC1, stronger effect = lower value 0.847 | locus YKL190W, strain CNB1, stronger effect = lower value 0.36 | locus YLR039C, strain RIC1, stronger effect = lower value 0.155 | locus YLR085C, strain ARP6, stronger effect = lower value 0.139 | locus YLR262C, strain YPT6, stronger effect = lower value 0.15 | locus YML094W, strain GIM5, stronger effect = lower value 0.586 | locus YMR263W, strain SAP30, stronger effect = lower value 0.743 | locus YMR307W, strain GAS1, stronger effect = lower value 0.252 | locus YNL153C, strain GIM3, stronger effect = lower value 0.875 | locus YNL298W, strain CLA4 (second series), stronger effect = lower value 0.311 | locus YNL322C, strain KRE1, stronger effect = lower value 0.817 | locus YNR030W, strain Alg12, stronger effect = lower value 0.274 | locus YPL055C, strain LGE1, stronger effect = lower value 0.485 | locus YPL241C, strain CIN2, stronger effect = lower value 0.522 | locus YPR135W, strain CTF4, stronger effect = lower value 0.334

CC(C)(C)NC(=S)N/N=C\c1cc(Br)c(O)c(Br)c1
inactive: [1] 0.966 | [2] 0.969 | [3] 0.962 | [4] 0.965 | [5] 0.967 | [6] 0.966 | [7] 0.967 | [8] 0.959 | [9] 0.971 | [10] 0.955 | [11] 0.944 | [12] 0.971 | [13] 0.957 | [14] 0.946 | [15] 0.917 | [16] 0.917 | [17] 0.944 | [18] 0.962 | [19] 0.958 | [20] 0.971 | [21] 0.929 | [22] 0.952 | [23] 0.919 | [24] 0.968 | [25] 0.947 | [27] 0.926 | [28] 0.922 | [29] 0.938 | [30] 0.971 | [31] 0.875 | [32] 0.976 | [33] 0.957 | [34] 0.955 | [35] 0.932 | [36] 0.864 | [37] 0.951 | [38] 0.945 | [39] 0.927 | [40] 0.959 | [41] 0.897 | [42] 0.896 | [43] 0.928 | [44] 0.92 | [45] 0.959 | [46] 0.965 | [47] 0.949 | [48] 0.97 | [49] 0.965 | [50] 0.929 | [51] 0.969 | [52] 0.87 | [53] 0.964 | [54] 0.963 | [55] 0.898 | [56] 0.961 | [57] 0.938 | [58] 0.921 | [59] 0.932 | [60] 0.956 | [61] 0.969 | [62] 0.92 | [63] 0.953 | [64] 0.904 | [65] 0.966 | [66] 0.902 | [67] 0.966 | [68] 0.957 | [69] 0.955 | [70] 0.959 | [71] 0.965
active: [26] 0.768
